M1 antag – antagonists of rat M1 muscarinic receptor; Muscarinic acetylcholine receptor M1 (Rattus norvegicus), P08482; CHO-M1 cells, Fluo-4 calcium, ACh EC80 antagonist mode; hits give low values; B-score at 10 µM; 64,000 compounds, 3.4% hits; AID 628, 2007;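 active = calcium fluorescence response, raw or row-and-column corrected B-score, differing from the plate sample mean either way at a set confidence level, mostly lower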
FXIIa mix inh – human factor XIIa inhibitors, primary screen, biochemical, pooled compound mixtures, fluorogenic substrate | Coagulation factor XII (Homo sapiens), P00748 | purified FXIIa | inhibition, % at 5 µM | 62,000 compounds, 0.2% hits;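 note: 0% = enzyme without compound and 100% = no enzyme blank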
DAT uptake mod – changed hDAT dopamine uptake under cocaine IC80, either direction, primary screen, cocaine antagonist project, cell-based, LLC-PK1 hDAT, [14C]-dopamine uptake, MLSMR; LLC-PK1 hDAT cells, [14C]-dopamine uptake with cocaine IC80; actives deviate in either direction; Sodium-dependent dopamine transporter (Homo sapiens), Q01959; B-score at 10 µM; 110,000 compounds, 1.3% hits;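 active = Z score or B-score, a plate-position-corrected score, falls beyond the plate's 99.7% confidence bounds, in either direction; inactive = both scores lie inside the 99.7% bounds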;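 note: scored against the spread of the other compound wells on the same plate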
FXIa inh mix – FXIa protease inhibitors in compound pools, primary screen, biochemical, 10-compound mixtures; inhibition, % at 5 µM; 62,000 compounds, 0.19% hits; Coagulation factor XI (Homo sapiens), P03951; AID 680, 2007; purified FXIa, fluorogenic substrate, pooled mixtures;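 note: each value is inhibition by a whole ten-compound pool holding the compound; 0% = enzyme with no mixture and 100% = wells lacking enzyme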
Target sequence (P03951 19-387 limits assumed): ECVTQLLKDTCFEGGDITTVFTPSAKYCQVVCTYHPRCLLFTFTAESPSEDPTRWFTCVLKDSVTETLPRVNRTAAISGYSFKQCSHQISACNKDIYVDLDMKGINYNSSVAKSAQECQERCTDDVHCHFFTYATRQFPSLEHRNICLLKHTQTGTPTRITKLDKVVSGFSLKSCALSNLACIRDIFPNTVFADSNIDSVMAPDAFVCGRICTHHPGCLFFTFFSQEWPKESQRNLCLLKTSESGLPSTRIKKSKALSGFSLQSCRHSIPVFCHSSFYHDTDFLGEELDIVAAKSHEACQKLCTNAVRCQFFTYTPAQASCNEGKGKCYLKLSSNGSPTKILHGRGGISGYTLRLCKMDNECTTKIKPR
Target sequence (P03951 388-625 limits assumed): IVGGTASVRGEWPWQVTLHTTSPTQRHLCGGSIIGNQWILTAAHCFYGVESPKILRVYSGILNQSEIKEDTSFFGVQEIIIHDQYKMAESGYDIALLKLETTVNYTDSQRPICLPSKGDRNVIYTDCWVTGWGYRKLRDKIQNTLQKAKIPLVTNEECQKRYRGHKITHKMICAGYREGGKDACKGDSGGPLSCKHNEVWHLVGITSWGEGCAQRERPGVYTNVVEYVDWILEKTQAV
D1 allo mod – D1 CRE-luciferase signal change, two-sided – cell-based, HEK293 D1, dopamine EC30, D1 allosteric modulator project, primary screen. B-score at 10 µM. AID 641, 2007. dopamine EC30 potentiation; actives deviate in either direction. 58,000 compounds, 5.9% hits. D(1A) dopamine receptor (Homo sapiens), P21728;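 active = luminescence count or its row- and column-corrected plate score outside the 99.7% band of the plate's sample wells, on either side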
M1 ag – M1 muscarinic receptor agonists, primary screen, CHO-M1 cells, Fluo-4 calcium, agonist mode. B-score at 10 µM. 64,000 compounds, 3% hits. Muscarinic acetylcholine receptor M1. Fluo-4 calcium fluorescence; hits give high values;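 active = fluorescence rise, raw or as B-score row- and column-corrected plate score, outside the 99.7% band of its plate's samples, either direction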
M1 antag conf – rat M1 muscarinic receptor antagonists, confirmation, CHO cells, Fluo-4 calcium, duplicate; shares compounds with M1 antag; ACh EC80 antagonism; hits give low values; calcium response (max-min fluorescence) at 10 µM; 1,700 compounds, 43% hits; AID 677, 2007;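 active = calcium response below the same-plate mean of wells given acetylcholine alone at its 80%-effect dose, minus 3 SD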;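 note: raw fluorescence intensity difference in arbitrary instrument units and not normalized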
mGluR4 antag – human mGluR4 response to M1 antagonist hits, M1 allosteric modulator project, cell-based, antagonist mode, secondary assay 1; CHO-mGluR4 calcium flux, Fluo-4 fluorescence, glutamate EC80; hits give low values; fluorescence response (max-min) at 10 µM; 1,700 compounds, 0.9% hits; shares compounds with M1 antag;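 active = fluorescence response below the plate's average for near-maximal glutamate wells, less 3 SD of those wells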;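 note: raw unnormalized fluorescence span taken in the window right after glutamate addition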
Active calls of the source: *; nt = no result shown. The list is not random: actives were taken first. Their share in the collection is about 7.4%. Cut-off read from the data, not from the text of the source, unless noted: active = inhibition above about 20% (passing the limit was not always enough); inactive = the rest.

SMILES	M1 antag	FXIIa mix inh	DAT uptake mod	FXIa inh mix	D1 allo mod	M1 ag	M1 antag conf	mGluR4 antag
O=C1NCCCc2nc(Oc3ccccc3)sc21	-3.27*	-13.9	-0.86	4.6	0.114	-0.51	623	228
c1ccc(C(c2ccccc2)c2nc(-c3cccnc3)no2)cc1	nt	nt	1	nt	nt	nt	nt	nt
CCC(C)NC(=O)Cn1c(=O)n(CCCCC(=O)NCc2ccco2)c(=O)c2ccccc21 (configuration not stated)	-0.573	9.0	-0.00683	10.0	0.259	1	nt	nt
O=C(Cn1c(-c2cncs2)nc2ccccc21)NCc1ccccc1	nt	nt	-0.544	nt	nt	nt	nt	nt
C=C(C)Cn1c(NCCOC)nc2c1c(=O)[nH]c(=O)n2C	-0.0527	-10.4	0.625	5.1	-0.45	0.0116	nt	nt
CSc1nc2sc3c(c2c(=O)n1C1CCCCC1)CCN(C)C3	-4.76*	nt	-0.126	nt	nt	-0.0382	185*	218
Clc1cc(Br)ccc1OCCOCCN1CCOCC1	-0.727*	-27.5	-0.792	5.9	nt	0.0344	448	226
CC(C)(C)NC(=O)Cn1ccc(=N)c2ccccc21	-2.46*	-12.7	0.323	9.6	-0.388	-0.05	476	192
COc1ccc(S(=O)(=O)N2CCN(C3CCN(Cc4ccccc4)CC3)CC2)cc1	-11.2*	5.4	-1.76*	4.4	0.00167	0.808	189*	211
CC1(C)CC(=O)C2=C(C1)N(Cc1ccco1)C(=O)C2(NC(=O)C1CCCCC1)C(F)(F)F (configuration not stated)	-0.0812	14.3	-1.14	7.2	0.28	-0.102	nt	nt
CC1CCCN(C(C(=O)Nc2ccc3c(c2)OCO3)c2ccccc2)C1 (configuration not stated)	-4.97*	4.4	-0.0653	11.1	-0.854	0.156	479*	253
CCC1=NC(c2ccccc2OC)N(O)C1(C)C (configuration not stated)	-15.3*	4.7	-0.496	0.3	-0.225	0.11	257*	189
COC(=O)Cc1c(C)c2ccc(OCc3nn[nH]n3)c(C)c2oc1=O	nt	nt	0.823	nt	nt	nt	nt	nt
COCCNC(=O)CN1CCN(C(c2ccccc2)c2ccccc2)CC1	-1.24*	0.8	-0.0917	-4.5	1.07	-0.85	569	250
O=C(CCc1nc(-c2ccc(Cl)cc2)no1)OCc1ccc(Br)cc1	0.26	nt	1.09	nt	-0.338	-0.906	nt	nt
Cc1onc(-c2ccccc2)c1C(=O)Nc1ccc2c(c1)OCCO2	0.0171	7.2	0.0145	9.3	-1.51	-0.0679	nt	nt
Cc1cc(C(=O)N2CCN(C(c3ccccc3)c3ccccc3)CC2)on1	-1.35*	4.7	0.407	7.9	nt	-0.00288	361*	241
CCOC(=O)NC(Nc1sc2c(c1C(=O)OC)CCN(C)C2)(C(F)(F)F)C(F)(F)F	-1.44*	nt	-1.57	nt	-0.702	0.763	443	217
Cc1cc(C)nc(N2CCN(c3nc(C)cc(C)n3)CC2)n1	-7.67*	3.3	0.45	-4.8	-0.84	-0.259	719	217
O=C(Nc1ccc2c(c1)OCO2)C(c1ccccc1)N1CCCCC1 (configuration not stated)	-3.39*	-0.8	-0.816	11.3	-0.745	-0.628	501*	205
CCC(C)c1ccc(NC(=O)CSc2nncn2N)cc1 (configuration not stated)	nt	nt	-1.04	nt	nt	nt	nt	nt
CCOc1c(Cl)cc(C(=O)Nc2ccccc2C(=O)O)cc1Cl	nt	nt	-0.615	nt	nt	nt	nt	nt
CN(C(=O)CSc1nc(-c2ccc(F)cc2)cs1)C1CCS(=O)(=O)C1 (configuration not stated)	-3.07*	7.2	-0.816	-2.5	1.22	-0.172	407	210
COc1ccccc1C(=O)N1CCN(C2CCN(Cc3ccccc3)CC2)CC1	-1.85	2.7	-0.01	1.3	0.734	1.2	nt	nt
OC(CN1CCCCC1)CN(c1ccccc1)c1ccccc1 (configuration not stated)	-21.7*	7.3	-0.206	1.0	-2.61	1.79	77.7*	193
SMILES	M1 antag	FXIIa mix inh	DAT uptake mod	FXIa inh mix	D1 allo mod	M1 ag	M1 antag conf	mGluR4 antag
Cn1c(SCC(=O)N2CCCCCC2)nc2c([nH]c3ccccc32)c1=O	-2.34	-4.6	-0.528	3.6	0.47	0.276	nt	nt
Cc1c(C#N)c(SCC(N)=O)nc2c1CCCC2	-1.96*	0.9	-0.373	6.4	nt	0.285	648	246
O=C(NC1CCS(=O)(=O)C1)C12CC3CC(CC(C3)C1)C2 (configuration not stated)	-1.08	5.9	0.0545	1.2	nt	0.401	nt	nt
CN(C)CCN(Cc1ccccc1)c1ccccn1	-2.2	-0.5	-0.61	2.8	-4.11	-0.639	nt	nt
CC(=O)N(Cc1ccccc1)c1ccc(C(=O)O)cc1	-2.03*	nt	-0.812	nt	nt	-0.264	16.1*	232
COc1ccccc1N1CCN(C(CNC(=O)C2CCCCC2)c2cccnc2)CC1 (configuration not stated)	0.312	4.4	0.168	4.0	-0.0164	-0.487	nt	nt
CCCn1c(=N)c(C(=O)NCc2ccc3c(c2)OCO3)cc2c(=O)n3cccc(C)c3nc21	-10.3*	-11.0	0.255	4.3	0.532	2.6	54.2*	240
CCCn1c(=O)c(C(=O)Nc2ccccc2C(=O)OC)c(O)c2ccccc21	-0.313	8.4	0.0173	-2.5	0.27	0.0817	nt	nt
O=C(CN1CCN(c2ccccc2F)CC1)c1c[nH]c2ccc(F)cc12	nt	nt	0.104	nt	nt	nt	nt	nt
Cc1onc(-c2c(Cl)cccc2Cl)c1C(=O)Nc1ccc2c(c1)OCCO2	-3.06*	2.7	0	-0.4	0.522	-0.627	424*	235
CCc1nnc(NC(=O)CSc2ncc(-c3ccccc3)[nH]2)s1	nt	nt	0.19	nt	nt	nt	nt	nt
CCOC(=O)Cc1csc(NC(=O)CCCN2C(=O)c3ccccc3C2=O)n1	nt	nt	0.181	nt	nt	nt	nt	nt
CC(=O)c1ccccc1OCC(O)CN1CCN(C(c2ccccc2)c2ccccc2)CC1 (configuration not stated)	-7.91*	1.1	1.49	3.7	nt	1.22	133*	231
C=CCN1C(=Nc2cccnc2)SCC1(O)c1ccc(C)cc1 (configuration not stated)	-2.19*	5.4	-1.17	9.3	-0.193	2.04	478*	203
CCOC(=O)C1=C(N)N2C(=O)CSC2=C(C(=O)OC)C1	0.623	nt	-0.309	nt	nt	-0.395	nt	nt
Cc1cc(C)nc(N2CCCC(C(=O)NCc3ccccc3)C2)n1 (configuration not stated)	nt	nt	-0.0394	nt	nt	nt	nt	nt

Assay outcomes as filed in PubChem BioAssay.
